TDP1 inh: TDP1 (human) enzyme inhibition. Q9NUW8. Potency, µM (top dose mostly 130 µM), for the others: at the top dose activity change, negative = inhibition, most hits filed as inhibitors. 350,000 compounds, 0.28% hits. recombinant TDP1, AlphaScreen DNA substrate cleavage. AID 485290; note: % is set by controls: 0 for no effect and ±100 for the full control effect; nearly all actives have a fitted effect of over 40% in size
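Enzyme-compound mixtures sat 15 min at room temperature, followed by a 5 min reaction with 15 nM final substrate and 10 min with AlphaScreen beads. Recombinant human Tdp1 was used at 1 nM final.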
ClpP mod: qHTS Assay for Activators of ClpP; purified B. subtilis ClpP, FRET peptide cleavage, 20 min; 340,000 compounds, 1.9% hits; Potency, µM (top dose mostly 57.5 µM), for the others: at the top dose activity change, negative = active; ATP-dependent Clp protease proteolytic subunit (Bacillus subtilis (strain 168)), P80244; AID 651965, 2013; active = well fitted falling curve with a large enough effect; inconclusive = small, poorly fitted or top-dose-only effect; inactive = no such curve, though single readings can be large or run the other way; note: the source files actives as falling curves though it sought activators and does not explain the sign; nearly all actives have a fitted effect of over 65% in size
Target sequence (P80244 whole entry, looked up): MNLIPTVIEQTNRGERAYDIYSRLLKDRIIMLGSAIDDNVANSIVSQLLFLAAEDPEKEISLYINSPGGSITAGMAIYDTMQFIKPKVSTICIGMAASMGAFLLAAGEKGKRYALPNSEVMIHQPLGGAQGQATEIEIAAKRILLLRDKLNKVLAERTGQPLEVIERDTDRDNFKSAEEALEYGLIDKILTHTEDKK
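FRET quenching reversal measured ClpP activation: 10 microg/mL B. subtilis ClpP at pH 8 with the FRET-FV decapeptide, read at 430 nm after 320 nm excitation. The 20-min minus 0-min signal was scaled between DMSO/no-enzyme wells and ADEP (5.8 microM final).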
DT40 TDP1 CPT: DT40-hTDP1 cell growth loss with CPT | chicken DT40 Tdp1-/-;hTDP1 cells + 20 nM CPT, ATP luminescence, 48 h | 420,000 compounds, 12% hits | Potency, µM (top dose mostly 46.2 µM), for the others: at the highest dose activity change, negative = growth inhibition, most hits filed as inhibitors; note: % is set by controls: 0 for no effect and ±100 for the full control effect; nearly all actives have a fitted effect of over 55% in size
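Cell growth measured by CellTiter-Glo luminescence after a minimum 48 h, 37 C compound exposure with 20 nM CPT in Tdp1-knockout DT40 cells stably expressing hTDP1, seeded 400/well; qHTS titration format.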
TDP1 cell noCPT: qHTS for Inhibitors of human tyrosyl-DNA phosphodiesterase 1 (TDP1): qHTS in cells in absence of CPT; DT40 Tdp1-/- hTDP1 cells, no CPT, ATP luminescence, 48 h; Potency, µM (series often up to 46.2 µM), for the others: at the top dose activity change, negative = growth inhibition, most hits filed as inhibitors; 420,000 compounds, 15% hits; AID 686978, 2013; note: % is set by controls: 0 for no effect and ±100 for the full control effect; nearly all actives have a fitted effect of over 55% in size
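Chicken DT40 Tdp1-/- cells complemented with human TDP1, screened without camptothecin (DMSO vehicle only), 400 cells/well. Compounds pin-transferred, cells incubated at 37 °C for at least 48 hr. Growth read as ATP-dependent luminescence (CellTiter-Glo, 30 min at RT).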
* marks the source's active call; other numbers are inactive results; [ ] = dose if it differs, or a comment. This is a sample that favours compounds with a hit; in the whole collection about 17% have one here. Unless noted, calls come from the whole dose curve; as a rule, active = well fitted curve in the direction sought with a large enough effect; inconclusive = small, poorly fitted or top-dose-only effect, or another doubt; inactive = no such curve, though single readings can be large; an effect the other way counts as inactive or inconclusive. Potency is the fitted concentration of half-maximal effect.

How did CC(C)N1CC2(CC(c3ccccc3F)=NO2)CN1C(=O)c1ccc(C(C)(C)C)cc1 (stereo not given) do in these assays?
ClpP mod: 2%; DT40 TDP1 CPT: 23µM*; TDP1 cell noCPT: 10µM*

How did COc1ccccc1CNC(=O)CN1CCN(S(=O)(=O)c2cccs2)CC1 do in these assays?
TDP1 inh: -5%; ClpP mod: 1%; DT40 TDP1 CPT: -7%; TDP1 cell noCPT: inconclusive

What do the screens show for `O=C(NCc1ccccc1)Nc1cccn(Cc2cccc(F)c2)c1=O`?
TDP1 inh: 3%; ClpP mod: 35µM*; DT40 TDP1 CPT: 0%; TDP1 cell noCPT: 5%

How did COc1ccc(C2Sc3ccccc3N(CCN(C)C)C(=O)[C@@H]2OC(C)=O)cc1 (stereo not given in full) do in these assays?
TDP1 inh: 10%; DT40 TDP1 CPT: inconclusive; TDP1 cell noCPT: inconclusive

Results for Cc1nn(Cc2ccc(Cl)cc2)c(C)c1NC(=O)CCCn1nc([N+](=O)[O-])c(Cl)c1C ?
TDP1 inh: 0%; ClpP mod: -5%; DT40 TDP1 CPT: 15µM*; TDP1 cell noCPT: inconclusive

How did COc1ccc(C(=O)c2ccc(Cl)c([N+](=O)[O-])c2)cc1 do in these assays?
TDP1 inh: 0%; ClpP mod: -5%; DT40 TDP1 CPT: 0.82µM*; TDP1 cell noCPT: 0.73µM*

How did CCOc1ccccc1-c1noc(CCCC(=O)Nc2cccc(C(F)(F)F)c2)n1 do in these assays?
TDP1 inh: 2%; ClpP mod: -2%; DT40 TDP1 CPT: 18µM*; TDP1 cell noCPT: 18µM*

Results for Cc1ccc(NC(=O)N2CCN(C(=O)c3nsc4ccccc34)CC2)cc1C ?
TDP1 inh: 3%; ClpP mod: 0%; DT40 TDP1 CPT: inconclusive; TDP1 cell noCPT: inconclusive

What do the screens show for `Cc1nc2ccc(C(=O)OC(C)C(=O)c3c(C)[nH]c4ccccc34)cc2nc1C` (stereo not given)?
ClpP mod: -1%; DT40 TDP1 CPT: inconclusive; TDP1 cell noCPT: 13µM*

Results for CCN(CC)CCCOc1cc2nc(N3CCCN(C)CC3)nc(NC3CCN(C)CC3)c2cc1OC ?
ClpP mod: 4%; DT40 TDP1 CPT: inconclusive; TDP1 cell noCPT: inconclusive

How did COc1cc2cc[n+](Cc3ccc([N+](=O)[O-])cc3)cc2cc1OC do in these assays?
ClpP mod: -6%; DT40 TDP1 CPT: 18µM*; TDP1 cell noCPT: inconclusive

What do the screens show for `Cc1c(C(=O)Nc2ccc3nc(N4CCOCC4)sc3c2)oc2ccccc12`?
TDP1 inh: 0%; ClpP mod: -16%; DT40 TDP1 CPT: 26µM*; TDP1 cell noCPT: inconclusive

How did Cc1cccc(C)c1NC(=O)Cn1nc(-c2ccc(Cl)s2)ccc1=O do in these assays?
ClpP mod: -9%; DT40 TDP1 CPT: 2%; TDP1 cell noCPT: 11%

What do the screens show for `Cc1ccc(N2C(=O)CSC23C(=O)Nc2ccccc23)cc1F` (stereo not given)?
TDP1 inh: 8%; ClpP mod: 1%

What do the screens show for `CCc1ccc(Nc2ccc3nonc3c2[N+](=O)[O-])cc1`?
DT40 TDP1 CPT: -7%; TDP1 cell noCPT: inconclusive

Results for COc1ccc(Nc2nnc(-c3ccc(C)c(S(=O)(=O)NCc4nc5ccccc5[nH]4)c3)c3ccccc23)cc1 ?
ClpP mod: -9%; DT40 TDP1 CPT: 21µM*; TDP1 cell noCPT: 10µM*

What do the screens show for `O=C(Nc1cccc(Cl)c1)Nc1nc(-c2ccccc2)cs1`?
TDP1 inh: 5%; ClpP mod: 0%; DT40 TDP1 CPT: inconclusive; TDP1 cell noCPT: inconclusive

How did COc1cccc(CNC(=O)c2c(OC)cc(=O)n3c2CCN(C(=O)C2CC=CCC2)CC3)c1 (stereo not given) do in these assays?
DT40 TDP1 CPT: -9%; TDP1 cell noCPT: -13%

How did COc1cc2c(cc1NC(=O)c1cc(-c3ccncc3)nc3ccccc13)oc1ccccc12 do in these assays?
TDP1 inh: 3%; ClpP mod: -25%; DT40 TDP1 CPT: 21µM*; TDP1 cell noCPT: inconclusive

What do the screens show for `Fc1ccccc1CNC(=S)Nc1cccc(C(F)(F)F)c1`?
TDP1 inh: -1%; ClpP mod: -1%; DT40 TDP1 CPT: inconclusive; TDP1 cell noCPT: 23µM*

How did Cc1nc(-c2ccccc2)sc1-c1ccc(SCC(=O)Nc2ccc(F)cc2F)nn1 do in these assays?
TDP1 inh: 3%; ClpP mod: -8%; DT40 TDP1 CPT: -28%; TDP1 cell noCPT: inconclusive

What do the screens show for `O=C(Nc1ccc(S(=O)(=O)N2CCN(Cc3ccccc3)CC2)cc1)c1cnccn1`?
TDP1 inh: 1%; ClpP mod: -4%; DT40 TDP1 CPT: 9.2µM*; TDP1 cell noCPT: 5.2µM*

Screening data as filed in PubChem.
